Measured values reported in PubChem BioAssay AID1259400 (National Center for Advancing Translational Sciences (NCATS), 2018).
The whole screen tested about 350,000 compounds, of which about 2,100 (0.6%) were called active. About 1% were inconclusive and are not listed. What follows is part of a selection rich in actives, with near analogues and random picks from the rest. Unmarked numbers belong to inactive results.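 The calls were made as follows: active = activity change of -60% or lower, but not beyond a set lower limit; inconclusive = change between -60% and -40%, or beyond the set limit; inactive = change above -40%.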

biological target: Relaxin receptor 1 (Homo sapiens) (UniProt Q9HBX9); assay: qHTS Assay for Antagonists of the Relaxin Receptor RXFP1; conditions: HEK293-RXFP1, relaxin-stimulated cAMP HTRF, 30 min; at 57.5 µM; stronger effect = lower value
Sequence (Q9HBX9 whole entry, looked up): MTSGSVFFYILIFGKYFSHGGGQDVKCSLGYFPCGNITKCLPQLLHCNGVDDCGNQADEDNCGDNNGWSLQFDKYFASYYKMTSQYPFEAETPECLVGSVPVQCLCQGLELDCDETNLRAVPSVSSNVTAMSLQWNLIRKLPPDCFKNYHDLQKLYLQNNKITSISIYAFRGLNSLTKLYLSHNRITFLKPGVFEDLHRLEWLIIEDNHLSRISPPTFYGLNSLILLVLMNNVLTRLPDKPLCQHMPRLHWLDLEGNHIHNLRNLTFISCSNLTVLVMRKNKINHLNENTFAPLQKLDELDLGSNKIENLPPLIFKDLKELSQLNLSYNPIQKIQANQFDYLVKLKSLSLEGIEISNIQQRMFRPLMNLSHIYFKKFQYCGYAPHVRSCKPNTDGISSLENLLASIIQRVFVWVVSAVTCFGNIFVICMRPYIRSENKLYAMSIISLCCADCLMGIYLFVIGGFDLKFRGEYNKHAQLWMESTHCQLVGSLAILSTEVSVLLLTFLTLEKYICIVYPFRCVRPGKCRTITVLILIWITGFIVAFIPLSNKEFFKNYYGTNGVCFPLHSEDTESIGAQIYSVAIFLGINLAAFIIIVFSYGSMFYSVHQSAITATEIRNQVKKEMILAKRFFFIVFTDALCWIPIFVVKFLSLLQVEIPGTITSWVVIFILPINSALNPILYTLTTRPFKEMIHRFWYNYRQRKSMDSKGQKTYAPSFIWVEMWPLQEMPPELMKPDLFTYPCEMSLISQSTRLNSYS
% is scaled to controls: 0 for no effect and ±100 for the full control effect.

SMILES	activity change, negative = inhibition
Cc1cc(C)cc(OC(C)C(=O)Nc2nc3c(s2)CCCC3)c1 (stereo not drawn)	-103% (active)
O=C(O)c1c(CNCc2cccc(F)c2)c2ccccc2n1Cc1ccccc1	-7.86%
COc1ccc(NC(=O)N2CCCC(c3nc(-c4ccc(F)cc4)no3)C2)cc1 (stereo not drawn)	2.56%
O=C(CSc1nc2c(c(=O)[nH]1)CN(Cc1ccc(F)cc1)CC2)Nc1ccccc1Cl	-5.69%
CCc1cccc(NC(=O)CN(C)S(=O)(=O)c2ccc3[nH]c4c(c3c2)CCCC4)c1	-7.15%
O=C(Nc1ccccc1Cl)/C(Cl)=C(\Cl)S(=O)c1ccccc1 (stereo not drawn)	-106% (active)
COC(=O)C(NC(C)=O)(Nc1nc2c(s1)CCCC2)C(F)(F)F (stereo not drawn)	-2.87%
COc1ccc(CNC(=O)c2ccc(NC(=O)N3CC4CCCN4c4ccccc43)cc2)cc1 (stereo not drawn)	-9.24%
O=C(NCCN1CCOCC1)c1ccc(/C=C2\Sc3ccccc3N(Cc3ccc(F)cc3)C2=O)cc1	-82.1% (active)
O=C(NCCCO)c1nn(-c2ccc(Cl)cc2)nc1CO	-16.3%
Cc1ccc(C(C(=O)NCC2CCCO2)N(C(=O)c2snc(C(N)=O)c2N)c2ccc(C(C)C)cc2)o1 (stereo not drawn)	-74% (active)
CN(C(=O)CSc1nnc(NC(=O)Nc2ccccc2)s1)c1ccccc1	-2.91%
CC(C)Cn1c(=O)c2ccccc2n2c(-c3cccc(Cl)c3)nnc12	-13.9%
CCN1CCC2(CC1)N=C(c1ccc(F)cc1)C(=S)N2C(=O)c1ccc(C)cc1	8.98%
CCCc1cc(=O)n2[nH]c(NCc3ccc(CC)cc3)nc2n1	-11.6%
CCOC(=O)c1[nH]c(C)c(CCC(=O)N2CCN(c3ccccc3)CC2)c1C	-8.52%
C#CCOc1ccc(/C=C2/C(=O)NN(c3ccccc3)C2=O)cc1OC	-66.6% (active)
CCOc1ccc(C(NC(=O)c2cc(OC)c(OC)c(OC)c2)c2cc(Cl)c3cccnc3c2O)cc1 (stereo not drawn)	-12.8%
CC(C)(CCl)C(=O)Nc1ccc(Sc2ccc(F)cc2)cc1	-28.2%
CC(NCc1ccccc1OC1CCCC1)c1ccccc1 (stereo not drawn)	-60.9% (active)
CCOC(=O)c1c(C)[nH]c(=S)c(C#N)c1-c1ccccc1	-118% (active)
COc1ccc(NC(=O)NC(C)c2c(-n3cccc3)sc(C)c2C)cc1OC (stereo not drawn)	-9.76%

SMILES	activity change, negative = inhibition
CN[C@@H]1[C@@H](O)[C@@H](O[C@@H]2[C@H](O)[C@H](O[C@H]3OC(CN)=CC[C@H]3N)[C@@H](N)C[C@H]2N)OCC1(C)O (stereo partly drawn)	-9.15%
Cc1ccc(SCc2c(C(=O)N/N=C/c3cccnc3)nnn2-c2nonc2N)cc1	-106% (active)
C/C=C/C=N/NC(=O)c1ccncc1	14.4%
O=C1/C(=C/c2ccc(F)cc2)SC(=S)N1CCCC(=O)N1CCCCC1CCO (stereo not drawn)	-99.6% (active)
COc1ccc(OC)c(CNC(=O)C2CCCN(c3nc4ccccc4o3)C2)c1 (stereo not drawn)	24.2%
O=C(Nc1ccccc1)c1nnsc1S(=O)(=O)c1ccc(Cl)cc1	-68.7% (active)
C=C(C)COc1ccc(-c2ncncc2-c2ccc(OC)cc2)c(O)c1	-10.6%
CC(Nc1nc(N2CCCC2)nc2ccccc12)c1ccccc1 (stereo not drawn)	-10.3%
Cc1ccc(-c2cnc(NCc3ccc(C(C)C)cc3)n2C)cc1	-10.2%
COc1cc(/C=C/C(N)=O)cc(OC)c1OC	-9.25%
Cc1ccc(-n2ncc3c2CCCC3NC(=O)c2cnccn2)cc1C (stereo not drawn)	-3.03%
CCCS(=O)(=O)c1c(Nc2ccccc2C)sc(C(=O)c2ccccc2)c1N	-38.6%
O=C(COC(=O)c1ccc(Oc2ccccc2)cc1)Nc1nnc(-c2ccccc2)o1	-76.2% (active)
O=C(N/N=C\c1cc2c(cc1Cl)OCO2)c1ccc(Br)s1	5.05%
O=C(CN1C(=O)S/C(=C\c2ccccc2F)C1=O)NCCCn1ccnc1	4.7%
CC(Oc1ccc(Br)cc1)C(=O)NC1CCCCCC1 (stereo not drawn)	-9.73%
Cc1cccc2sc(N(CCCN(C)C)C(=O)CCS(=O)(=O)c3ccccc3)nc12	10.5%
Cc1cccc(Nc2cc(C)nc(-n3nc(C)cc3C)n2)c1	-6.69%
O=C(Cn1nc(Cc2cccnc2)c2ccccc2c1=O)N1CCN(c2ccccc2F)CC1	5.94%
O=c1oc2ccccc2c(=O)c2ccccc12	10.6%
c1ccc(CCc2ccccn2)cc1	-14.5%
CCn1c(C)c(C)c2cc(C(=O)NCCc3cc(OC)ccc3OC)ccc21	-30.2%

SMILES	activity change, negative = inhibition
CCOc1ccc(-c2cc(C)n3nc(C(=O)Nc4ccc(C)c(C)c4)cc3n2)cc1	-24%
Cc1ccc(CNC(=O)CCC(=O)N2Cc3ccccc3Oc3ncccc32)cc1	0.223%
O=C(CN1CCSc2ccccc21)N1CCN(c2ccccc2)CC1	-6.69%
CCOC(=O)c1ccc(NC(=O)c2c(NCc3cccc(OC)c3)sc3c2CCC3)cc1	-35.6%
Cc1ccccc1NC(=O)CSC(=O)c1ccccc1	-0.348%
CN1CCN(c2oc(-c3ccc(COc4ccc(Cl)cc4)o3)nc2C#N)CC1	-10.5%
CCOc1ccc(-c2nc(N)ncc2-c2ccccc2OC)c(O)c1	-16%
O=C(Nc1ccc(Oc2ccccc2)cc1)C1CCN(S(=O)(=O)c2ccc(Cl)cc2)CC1	-26.7%
O=C(OCCN1CCOCC1)c1cccnc1Nc1cccc(C(F)(F)F)c1	-38.4%
CCCn1c(NCc2ccc(N(CC)CC)cc2)nc2ccccc21	-15%
COc1ccc(C(=O)NCC(c2ccc(N(C)C)cc2)N2CCc3ccccc32)c(OC)c1 (stereo not drawn)	-11.3%
COC(=O)/C=C(/C)N	5.99%
CC(=O)c1ccc(NC(=O)CSc2c(C(C)C)cnc3c2c(=O)n(C)c(=O)n3C)cc1	3.09%
COCCCN1CCC(NC(=O)c2cc(Cl)c(N)c3c2OCC3)CC1	-9.44%
Cc1cc(NC(=O)CSc2ncc(C(F)(F)F)cc2Cl)no1	-64.7% (active)
COc1ccc2c(CNCCc3ccccc3C)c(C(=O)O)n(Cc3ccccc3C)c2c1	-12.7%
FC(F)(F)c1cccc(N/N=C/c2ccccc2)c1	6.38%
O=C(N/N=C/C=C/c1ccco1)c1cccs1	-79.6% (active)
Cc1ccc(CN2CCC(CNC(=O)c3cnn(-c4ccccc4Cl)c3C3CCN(C(=O)OC(C)(C)C)CC3)CC2)cc1	-35.3%
O=c1cnnc(Nc2ccccc2F)[nH]1	-93.6% (active)
Cc1cccc(CS(=O)(=O)c2ncc(Cl)c(C(=O)Nc3ccc(F)cc3)n2)c1	-95.9% (active)
CCS(=O)(=O)c1ncc(N(Cc2ccc(F)cc2)Cc2ccco2)c(C(=O)Nc2cc(C)ccc2C)n1	-11.8%

SMILES	activity change, negative = inhibition
Cc1ccc(CCNC(=O)c2nnc(Cc3cccc(F)c3)o2)cc1	-3.15%
c1ccc(CN=C2Nc3ccccc3CS2)nc1	-70.7% (active)
CCOc1ccc(-c2nonc2NC(=O)c2oc3ccc(C)cc3c2C)cc1OCC	6.02%
Cc1ccc(C2c3[nH]c4ccccc4c3CCN2C(=O)c2cccc(C)c2)cc1 (stereo not drawn)	-10.4%
CCC(CC)C(=O)N1CCN(c2cccc(C)c2C)CC1	-5.41%
CCOc1ccc(NS(=O)(=O)c2ccc(N)cc2)nn1	9.63%
Cc1ccc(Cn2c(=O)n(Cc3nc(-c4ccccc4)no3)c(=O)c3cc4c(cc32)OCO4)cc1	15.5%
CN1CCc2ccccc2C1Cc1ccccc1NC(=O)c1sc2ccccc2c1Cl (stereo not drawn)	5.13%
CCC1=Nc2cc(C(=O)NCCCN3CCOCC3)ccc2Sc2ccc(Br)cc21	-16.7%
COC(=O)c1ccc(NC(=O)c2cnn(-c3ccc(Cl)cc3)c2C2CCN(C(=O)OC(C)(C)C)CC2)cc1	-12.3%
Cc1cc(C)n2nc(SCC(N)=O)nc2n1	-10.1%
Cc1ccc(Cl)cc1N1CCN(C(=O)c2cnc3c(-c4ccc(F)cc4)c(C)nn3c2C)CC1	-19.1%
COc1cccc(Cn2c(SCc3ccc(C(=O)N4CCC(C)CC4)cc3)nc3ccncc32)c1	0.54%
Cc1ccc(Cl)cc1NC(=O)C(C)n1nnc2sc(-c3ccccc3)cc2c1=O (stereo not drawn)	-12.2%
CC1(C)CC(=O)C=C(N2CCOCC2)C1	-12.6%
CCN1CCC(O)(/C=C/c2ccc(C)cc2)C(C(=O)/C=C/c2ccc(C)cc2)C1 (stereo not drawn)	-75.3% (active)
Cc1c(Cl)cccc1-c1ccc(CNCCCSc2nnnn2C)o1	-6.68%
S=c1[nH]nc(-c2cc(-c3ccsc3)n[nH]2)n1-c1ccccc1	-4.32%
Cc1cc(C)c2oc(C(=O)Nc3ccc(S(=O)(=O)N4CCCCCC4)cc3)cc(=O)c2c1	-1.32%
CN1CC[C@H](c2c(O)cc(O)c3c(=O)cc(-c4ccccc4Cl)oc23)[C@H](O)C1	-7.55%
C#CCOc1ccc(/C=C2/C(=O)ON=C2C)cc1OCC	-2.39%
COCC(C)NS(=O)(=O)c1ccc(N2CCCCS2(=O)=O)cc1 (stereo not drawn)	-3.31%
